# According to the supplement of paper PMC6522484:
# ± gives the standard deviation of the averaged measurements.
# Assays:
# DLD1 [1] = test: cell viability (CellTiter-Glo) relative to plate median (fraction of plate median); higher = more viable cells; conditions: 5 µM; treatment time 24 h; reporter: 7TFP
# How it was run: (§1)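 Each entry is a luminescence signal normalised to the plate median, averaged over independent replicates. The replicate count was two, and the cells were colorectal cancer lines with stable lentiviral TCF/Wnt firefly luciferase reporters exposed to library compounds at a final 5 µM for 24 h. Firefly luciferase and CellTiterGlo were measured on parallel plates.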
# HCT116 = test: as above; conditions: 5 µM; treatment time 24 h; reporter: TCF4/Wnt
# How it was run: as §1
# SW480 [2] = test: as above; conditions: 5 µM; treatment time 24 h; reporter: 7TFP
# How it was run: as §1
# DLD1 [3] = test: TCF/Wnt firefly luciferase reporter signal relative to plate median (fraction of plate median); higher = higher Wnt reporter signal; conditions: 5 µM; treatment time 24 h; reporter: 7TFP
# How it was run: as §1
# SW480 [4] = test: as above; conditions: 5 µM; treatment time 24 h; reporter: 7TFP
# How it was run: as §1
SMILES,cell viability (DLD1 [1]),cell viability (HCT116),cell viability (SW480 [2]),TCF/Wnt firefly luciferase reporter signal (DLD1 [3]),TCF/Wnt firefly luciferase reporter signal (SW480 [4])
Nc1ncn[nH]1,0.973 ± 0.067,1.09 ± 0.11,1 ± 0.029,0.957 ± 0.089,0.978 ± 0.012
CN1[C@H]2C[C@H](OC(=O)[C@H](CO)c3ccccc3)C[C@@H]1[C@@H](O)C2,0.934 ± 0.033,1 ± 0.039,0.957 ± 0.03,0.924 ± 0.025,0.94 ± 0.073
Cc1ccc(-c2nc3ccc(C)cn3c2CC(=O)N(C)C)cc1,1.02 ± 0.035,1.09 ± 0.16,0.955 ± 0.056,1.13 ± 0.085,0.988 ± 0.06
CC1C=CC=CCCC=CC=CC=CC=CC(OC2OC(C)C(O)C(N)C2O)CC2OC(O)(CC(O)C(O)CCC(O)CC(O)CC(O)CC(=O)OC(C)C(C)C1O)CC(O)C2C(=O)O (stereo not given),0.932 ± 0.04,0.906 ± 0.023,0.973 ± 0.031,0.874 ± 0.0014,0.762 ± 0.0092
CC(C)c1cc2c(c(O)c1O)[C@@]1(C(=O)O)CCCC(C)(C)[C@@H]1CC2,0.981 ± 0.013,1.03 ± 0.079,1.03 ± 0.021,1.03 ± 0.021,0.944 ± 0.11
CN1C[C@H](CNC(=O)OCc2ccccc2)C[C@@H]2c3cccc4c3c(cn4C)C[C@H]21,1.03 ± 0.049,1.03 ± 0.069,1.09 ± 0.057,0.986 ± 0.049,1.01 ± 0.052
CC(=O)O[C@H]1CC[C@@]2(C)[C@H](CC[C@@H]3[C@@H]2CC[C@]2(C)[C@@H](C4=CC(=O)OC4)[C@@H](OC(C)=O)C[C@]32O)C1,0.633 ± 0.0092,0.723 ± 0.06,0.82 ± 0.086,0.277 ± 0.1,0.592 ± 0.088
CC(Cc1ccc(O)cc1)NCC(O)c1cc(O)cc(O)c1 (stereo not given),1.04 ± 0.068,1.1 ± 0.099,0.967 ± 0.012,0.9645 ± 0.0035,0.945 ± 0.013
CC(C)C[C@H]1C(=O)N2CCC[C@H]2[C@]2(O)O[C@](NC(=O)[C@@H]3C=C4c5cccc6[nH]c(Br)c(c56)C[C@H]4N(C)C3)(C(C)C)C(=O)N12,1.05 ± 0.014,0.974 ± 0.08,1.07 ± 0.014,0.985 ± 0.021,0.931 ± 0.052
CC(=O)O[C@@H]1C[C@H]2C(C)(C)C(=O)C=C[C@]2(C)[C@H]2CC[C@]3(C)C(=CC(=O)O[C@H]3c3ccoc3)[C@@]21C,0.99 ± 0.086,0.997 ± 0.075,0.963 ± 0.016,1.03 ± 0.1,0.975 ± 0.05
NCCc1ccc(O)cc1,0.964 ± 0.11,0.93 ± 0.03,0.953 ± 0.036,0.993 ± 0.15,1.07 ± 0.014
C[C@@H](CO)NC(=O)[C@@H]1C=C2c3cccc4[nH]cc(c34)C[C@H]2N(C)C1,0.983 ± 0.067,1.01 ± 0.061,0.939 ± 0.052,1.09 ± 0.099,0.98 ± 0.026
CN1CCc2cc3c(cc2C1O)OCO3 (stereo not given),1.01 ± 0.026,1.03 ± 0.047,0.995 ± 0.021,0.956 ± 0.037,0.942 ± 0.064
CC(C)=CCC[C@@H](C(=O)O)[C@H]1CC[C@@]2(C)C3=C(CC[C@]12C)[C@@]1(C)CC[C@H](O)C(C)(C)[C@@H]1CC3 [Trametenolic acid],0.995 ± 0.022,1.07 ± 0.071,1.02 ± 0.028,1.08 ± 0.085,1.12 ± 0.13
C[N+]1(C)[C@@H]2C[C@@H](OC(=O)[C@H](CO)c3ccccc3)C[C@H]1[C@@H]1O[C@@H]12,1.09 ± 0.021,0.971 ± 0.069,1.035 ± 0.0071,0.9885 ± 0.005,1.085 ± 0.0071
CCC(N)C(O)c1ccc(O)c(O)c1 (stereo not given),1.02 ± 0.055,1.1 ± 0.05,1.07 ± 0.057,1.03 ± 0.22,1.08 ± 0.071
C=CCc1cc(OC)c2c(c1OC)OCO2,0.962 ± 0.15,0.864 ± 0.057,0.994 ± 0.023,0.876 ± 0.099,0.976 ± 0.033
COC(=O)[C@]1(C)CC[C@]2(C)CC[C@]3(C)C4=CC=C5C(=CC(=O)C(O)=C5C)[C@]4(C)CC[C@@]3(C)[C@@H]2C1,0.981 ± 0.0085,1.16 ± 0.05,1.03 ± 0.014,1.11 ± 0.071,1.03 ± 0.08
O=[N+]([O-])c1cc([As](=O)(O)O)ccc1O,1.07 ± 0.14,1.07 ± 0.14,1.075 ± 0.0071,1.01 ± 0.19,0.959 ± 0.1
CC(=O)O[C@H]1CC[C@@]2(C)C(=CC[C@@H]3[C@@H]2CC[C@]2(C)C(=O)CC[C@@H]32)C1,1.02 ± 0.075,1.03 ± 0.083,0.983 ± 0.025,0.944 ± 0.028,1.08 ± 0.092
CC(=O)O[C@H]1[C@H]2[C@@H](OC(=O)Cc3ccccc3)[C@@H](C)C[C@]2(OC(C)=O)C(=O)/C(C)=C/[C@@H]2[C@H](CC[C@@]13CO3)C2(C)C,1.06 ± 0.097,1.01 ± 0.086,1.06 ± 0.021,1.09 ± 0.014,1.075 ± 0.0071
NC(=O)C[S+]([O-])C(c1ccccc1)c1ccccc1 (stereo not given),0.952 ± 0.12,1.1 ± 0.05,1.02 ± 0.014,1.08 ± 0.064,1.02 ± 0.014
C[C@@H]1CC[C@]2(NC1)O[C@H]1C[C@H]3[C@@H]4CC=C5C[C@@H](O)CC[C@]5(C)[C@H]4CC[C@]3(C)[C@H]1[C@@H]2C,0.943 ± 0.011,0.904 ± 0.035,0.957 ± 0.044,0.963 ± 0.037,0.978 ± 0.016
[O-][n+]1ccccc1[S-].[O-][n+]1ccccc1[S-].[Zn+2],0.515 ± 0.32,0.19 ± 0.11,0.628 ± 0.13,0.216 ± 0.13,0.165 ± 0.15
CC[C@@H](C(=O)[C@@H](C)[C@@H](O)[C@H](C)[C@@H]1O[C@@H]([C@@H](CC)C(=O)O)CC[C@@H]1C)[C@H]1O[C@]2(C=C[C@@H](O)[C@]3(CC[C@@](C)([C@H]4CC[C@](O)(CC)[C@H](C)O4)O3)O2)[C@H](C)C[C@@H]1C,0.948 ± 0.14,0.978 ± 0.073,1.07 ± 0.05,0.783 ± 0.11,0.897 ± 0.089
COc1cc(OC)c2c(c1)O[C@H](c1ccc(OC)c(OC)c1)[C@@H](O)C2,0.924 ± 0.071,0.955 ± 0.047,0.973 ± 0.096,0.952 ± 0.023,1.01 ± 0.014
